Assay results reported in PubChem BioAssay (NCATS).
Inconclusive results are not listed. Entries that show only a call come without a potency. Activity calls are given as the source filed them. Unless noted, calls follow the shape of the dose curve; as a rule, active = well fitted curve in the direction sought with a large enough effect; inconclusive = small, poorly fitted or top-dose-only effect, or another doubt; inactive = no such curve, though single readings can be large; an effect the other way counts as inactive or inconclusive.

Key:
[1] = S16 Schwann cell PMP22 intronic element beta-lactamase assay (AID 624044; calls by dose curve; also: nearly all actives have a fitted effect of over 15% in size)
Procedure, shortened: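 Rat S16 Schwann cells with beta-Lac driven by a PMP22 intronic element, compound-treated 24 h at 37 °C. LiveBLAzer FRET B/G read: 460 nm normalized to potassium clavulanate vs DMSO; 535 nm FRET as viability; concentration-effect curves classified.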

[2] = target: Glutaminase kidney isoform, mitochondrial (Homo sapiens) (UniProt O94925); test: qHTS for Inhibitors of Glutaminase (GLS): LOPAC Validation (AID 624146);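 also: glutamate product detected by oxidase and peroxidase coupled Amplex red fluorescence gain; series mostly up to about 46 µM; nearly all actives have a fitted effect of over 60% in size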
Procedure, shortened: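 hKGA; 45 mM KH2PO4 pH 8.2 + 0.02% Tween-20; cpd via pin tool; 1 mM Gln soln; GluOx/HRP/Amplex Red; RT 30 min; fluor. t0 & final.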

[3] = qHTS of Trypanosoma Brucei Inhibitors: LOPAC Validation (AID 624147); also: potency is read from the fitted curve at half-maximal effect
Procedure, shortened: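 In this concentration-response screen, enzyme-free wells defined baseline while DMSO plates tracked drift. Each reaction combined TbPYK, substrate, compound and 130 uM ADP for 45 min at room temperature. Kinase-Glo Plus luminescence gave the signal.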

[4] = target: Glucagon-like peptide 1 receptor (Homo sapiens) (UniProt P43220); test: qHTS of GLP-1 Receptor Agonists: LOPAC Validation (AID 624148);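 also: luminescence from a luciferase reporter switched on by cAMP; higher luminescence signal means agonism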
Procedure, shortened: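 Agonism scored as increased luciferase luminescence driven by cAMP in HEK293 clones carrying GLP-1R. Cells settled 12 hours, received compound for 4-6 hr at 37 deg C, 5% CO2, and were read after 12 min detection reagent at RT.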

[5] = qHTS of Nrf2 Activators: LOPAC Validation (AID 624149)
Procedure, shortened: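 AREc32_Fluc cells, 1000/well in OPTI-MEM with 5% FBS, grown overnight, then exposed to compounds for 24 hr at 37 deg C, 5% CO2. ARE-driven firefly luciferase read by Steady-Glo luminescence after 30 min at RT.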

[6] = HTS Assay for Allosteric Antagonists of the Human D2 Dopamine Receptor: Hit Validation in HTRF (AID 624455);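 also: stable D1 dopamine receptor cell line scored for blocking the D1 response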
Procedure, shortened: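 Hit validation in cells stably expressing the D1 dopamine receptor, run in HTRF format. Compounds were tested for their ability to inhibit the D1-mediated response.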

Chain of Glutaminase kidney isoform, mitochondrial (Homo sapiens) (O94925 whole entry, looked up, canonical isoform): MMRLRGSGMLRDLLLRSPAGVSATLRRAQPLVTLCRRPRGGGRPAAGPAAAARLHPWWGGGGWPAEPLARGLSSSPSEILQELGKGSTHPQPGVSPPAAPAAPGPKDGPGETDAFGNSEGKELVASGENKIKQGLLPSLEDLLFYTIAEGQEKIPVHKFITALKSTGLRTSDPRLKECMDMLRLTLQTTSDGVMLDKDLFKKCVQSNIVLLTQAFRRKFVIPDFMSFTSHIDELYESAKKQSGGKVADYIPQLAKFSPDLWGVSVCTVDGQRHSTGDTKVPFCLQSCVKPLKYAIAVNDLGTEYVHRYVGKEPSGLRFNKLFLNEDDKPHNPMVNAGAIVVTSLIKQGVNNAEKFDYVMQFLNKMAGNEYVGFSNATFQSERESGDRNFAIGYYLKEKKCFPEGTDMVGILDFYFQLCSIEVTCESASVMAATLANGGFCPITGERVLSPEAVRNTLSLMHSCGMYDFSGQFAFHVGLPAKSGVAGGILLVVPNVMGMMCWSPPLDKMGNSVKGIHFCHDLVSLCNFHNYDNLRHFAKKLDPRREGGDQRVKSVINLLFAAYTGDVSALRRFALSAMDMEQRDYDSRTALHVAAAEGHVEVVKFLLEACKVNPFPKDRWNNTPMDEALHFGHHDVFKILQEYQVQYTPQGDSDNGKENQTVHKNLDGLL
Chain of Glucagon-like peptide 1 receptor (Homo sapiens) (P43220 whole entry, looked up): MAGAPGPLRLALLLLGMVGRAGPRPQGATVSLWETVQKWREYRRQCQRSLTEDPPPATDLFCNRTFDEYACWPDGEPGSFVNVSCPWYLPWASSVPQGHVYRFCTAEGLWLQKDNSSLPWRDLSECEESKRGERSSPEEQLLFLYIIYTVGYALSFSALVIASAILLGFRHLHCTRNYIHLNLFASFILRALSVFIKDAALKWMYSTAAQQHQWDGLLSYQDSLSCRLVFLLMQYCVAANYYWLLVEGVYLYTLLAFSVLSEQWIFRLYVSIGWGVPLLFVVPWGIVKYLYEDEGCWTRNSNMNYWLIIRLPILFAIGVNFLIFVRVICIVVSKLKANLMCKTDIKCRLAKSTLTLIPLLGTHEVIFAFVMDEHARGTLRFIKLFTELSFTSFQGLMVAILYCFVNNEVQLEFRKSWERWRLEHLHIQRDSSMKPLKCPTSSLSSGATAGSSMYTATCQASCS

| SMILES | Potency [1] | Potency [2] | Potency [3] | outcome [4] | outcome [5] | Potency [6] |
| --- | --- | --- | --- | --- | --- | --- |
| CCC1C(=O)OCC1Cc1cncn1C (configuration not stated) | inactive | inactive | inactive | inactive | inactive | inactive |
| CC1CN(S(=O)(=O)c2cccc3cnccc23)CCN1 (configuration not stated) | – | inactive | inactive | inactive | inactive | – |
| Nc1nc(Cl)nc2c1ncn2[C@@H]1O[C@H](COP(=O)(O)OP(=O)(O)OP(=O)(O)O)[C@@H](O)[C@H]1O | – | inactive | inactive | inactive | inactive | – |
| Cc1ccc(C(=O)O[C@H](C(=O)O)[C@@H](OC(=O)c2ccc(C)cc2)C(=O)O)cc1 (tested in a mixture with another compound) | – | inactive | inactive | inactive | inactive | – |
| CN1C2CC(OC(=O)[C@H](CO)c3ccccc3)CC1C1OC12 (some centres not stated) | – | inactive | inactive | inactive | inactive | – |
| NCCSSCCN | – | inactive | inactive | inactive | inactive | inactive |
| CN(C)CCC(c1ccc(Cl)cc1)c1ccccn1 (configuration not stated) | – | inactive | inactive | inactive | inactive | inactive |
| O=C(O)CCCC[C@@H]1CCSS1 | – | inactive | inactive | inactive | inactive | inactive |
| Clc1ccc(N2CCN(Cc3c[nH]c4ncccc34)CC2)cc1 | – | inactive | inactive | inactive | inactive | inactive |
| COC(=O)c1c(C)[nH]c(C)c1C(=O)c1ccccc1Cc1ccccc1 | – | inactive | inactive | inactive | inactive | inactive |
| NC(CCCP(=O)(O)O)C(=O)O (configuration not stated) | – | inactive | inactive | inactive | inactive | inactive |
| Cn1c(=O)c2[nH]c(-c3ccccc3)nc2n(C)c1=O | – | inactive | inactive | inactive | inactive | inactive |
| CCN1/C(=C/C(C)=O)Sc2ccc(OC)cc21 | – | inactive | inactive | inactive | inactive | inactive |
| COc1ccc2c(c1)CCC1C2CC[C@@]2(C)C1CC[C@@H]2NCCCCCCN1C(=O)CCC1=O (some centres not stated) | – | inactive | inactive | inactive | inactive | inactive |
| NC(=O)C1=CN(C2OC(COP(=O)(O)OP(=O)(O)OC[C@H]3O[C@@H](n4cnc5c(N)ncnc54)[C@H](OP(=O)(O)O)[C@@H]3O)C(O)C2O)C=CC1 (some centres not stated) | – | inactive | inactive | inactive | inactive | inactive |
| CNc1ncnc2c1ncn2[C@@H]1O[C@H](CO)[C@@H](O)[C@H]1O | – | inactive | inactive | inactive | inactive | inactive |

| SMILES | Potency [1] | Potency [2] | Potency [3] | outcome [4] | outcome [5] | Potency [6] |
| --- | --- | --- | --- | --- | --- | --- |
| Cc1cc(NC(=O)Nc2ccc3c(ccn3C)c2)sn1 | – | inactive | inactive | inactive | inactive | inactive |
| NC(=O)C(=O)O | – | inactive | inactive | inactive | inactive | inactive |
| CN=c1nc(-c2ccccc2)n(-c2ccccc2)s1 | – | inactive | 8.49 µM (active) | inactive | inactive | inactive |
| CN(C)c1nc(N)c(C(=O)N=C(N)N)nc1Cl | – | inactive | inactive | inactive | inactive | inactive |
| CC(C)Cc1ccc([C@H](C)C(=O)O)cc1 | – | inactive | inactive | inactive | inactive | inactive |
| O=C(Nc1ccccc1)c1cc([N+](=O)[O-])ccc1Cl | – | inactive | inactive | inactive | inactive | inactive |
| Ic1ccc(N2CCN(Cc3c[nH]c4ncccc34)CC2)cc1 | – | inactive | inactive | inactive | inactive | inactive |
| NC(=S)c1ccc[n+]([C@@H]2O[C@@H](COP(=O)([O-])OP(=O)(O)OC[C@H]3O[C@@H](n4cnc5c(N)ncnc54)[C@H](OP(=O)(O)O)[C@@H]3O)C(O)C2O)c1 (some centres not stated) | – | inactive | inactive | inactive | inactive | inactive |
| NCC1OC(O[C@H]2[C@H](O)[C@@H](OC3C(O)C(N)CC(N)C3OC3OC(CO)C(O)C(O)C3N)O[C@@H]2CO)C(N)C(O)C1O (some centres not stated) | – | inactive | inactive | inactive | inactive | inactive |
| O=C(O)CC[C@@H](C(=O)O)N1C(=O)c2ccccc2C1=O | – | inactive | inactive | inactive | inactive | inactive |
| CSc1nc(N)c2ncn([C@@H]3O[C@H](COP(=O)(O)OP(=O)(O)OP(=O)(O)O)[C@@H](O)[C@H]3O)c2n1 | – | inactive | inactive | inactive | inactive | inactive |
| NCCCCCCCCCCN | – | inactive | inactive | inactive | inactive | inactive |
| NCCCS(=O)(=O)O | – | inactive | inactive | inactive | inactive | inactive |
| NO | – | inactive | inactive | inactive | inactive | inactive |
| O=P(O)(O)C(Cl)(Cl)P(=O)(O)O | – | inactive | inactive | inactive | inactive | inactive |
